Reference: PubChem BioAssay (NCI)
The panel holds about 83,000 compounds, 20% with a hit somewhere; the sample as a whole holds those more often.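 The endpoint reported here, percent growth, reads 100 for growth as untreated, 0 for no net growth and -100 for all cells dead.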 Activity calls are given as the source filed them. The calls were made as follows: active = growth percent below 10; inactive = the rest.

Columns and labels:
Assay in all cases: NCI-60 one-dose screen, 48 h (100 = growth as untreated, 0 = no growth, -100 = all killed)
[1] = tested on: NCI-H23 lung; conditions: 10 µM unless noted
[2] = tested on: NCI-H322M lung; conditions: 10 µM unless noted
[3] = tested on: HOP-62 NSCLC; conditions: 10 µM unless noted
[4] = tested on: NCI-H460 lung; conditions: 10 µM unless noted
[5] = tested on: NCI-H522 lung; conditions: 10 µM unless noted
[6] = tested on: A549/ATCC NSCLC; conditions: 10 µM unless noted
[7] = tested on: 786-0 renal; conditions: 10 µM unless noted
[8] = tested on: COLO 205 colon; conditions: 10 µM unless noted
[9] = tested on: NCI-H226 lung; conditions: 10 µM unless noted
[10] = tested on: HOP-92 NSCLC; conditions: 10 µM

Measured: growth

O=C(Cn1c(-c2ccccc2)nc2cc(Cl)c(Cl)cc21)N=Nc1c(O)[nH]c2ccc(Cl)cc12
inactive: [1] 68.7% | [2] 94.6% | [3] 86.5% | [4] 65.8% | [5] 72.1% | [6] 73.8% | [7] 96.2% | [8] 66.6%

CC1(C)NCCC[C@]2(C)[C@H]3C/C(=N\O)C4[C@@H]5C[C@@](C)(CO)CC[C@]5(C)CC[C@@]4(C)[C@]3(C)CC[C@@H]12 (some centres undefined)
inactive: [1] 94.2% | [9] 94.3% | [2] 101% | [3] 111% | [4] 100% | [6] 95.3% | [7] 98.4% | [8] 103%

C=C1CC[C@@H]2[C@]3(C)COC(c4ccccc4)O[C@@H]3CC[C@@]2(C)[C@@H]1C/C=C1/C(=O)OC[C@H]1O (some centres undefined)
inactive: [1] 96.8% | [2] 97.1% | [3] 110% | [4] 99.8% | [10] 105% | [5] 63.5% | [6] 92.6% | [7] 111% | [8] 108%

CN1CCN(Cc2ccc(NC(=O)c3cncc(C#Cc4cnc5ccc(N6CCN(C)CC6)nn45)c3)cc2C(F)(F)F)CC1
inactive: [9] 28% | [2] 35.5% | [3] 28.8% | [5] 82.1% | [8] 38.9%
active: [4] -82.4% | [10] -16.1% | [6] -71.4% | [7] -84.6%

COc1cc(OC)cc(C(=O)Nc2cccc(C#Cc3cccc4[nH]nc(N)c34)c2)c1
inactive: [9] 30.8% | [2] 53.6% | [3] 39% | [4] 13% | [10] 43% | [6] 33.7% | [7] 46.5%
active: [5] 2.45% | [8] 6.38%

CCCC(=O)NC(c1cccnc1)c1cc(C(C)(C)C)c2cccnc2c1O (centres undefined)
active: [4] 3.55% | [5] 7.22% | [7] 2.54%
inactive: [9] 12.7% | [2] 33.6% | [3] 25.9% | [10] 50.5% | [6] 18.2% | [8] 20.3%

N#Cc1ccccc1Cn1c2nc(=N)c3ccccc3c-2nc2ccccc21
inactive: [1] 52.4% | [2] 66% | [3] 62.2% | [4] 22.1% | [5] 59.7% | [6] 44.3% | [7] 80.3%
active: [8] 3.63%

O=C(c1ccc(Cl)cc1)C1[C@H](c2ccc(Cl)cc2)[C@@H](c2ccccc2)NC12C(=O)Nc1ccccc12 (some centres undefined)
inactive: [9] 53.5% | [2] 65.5% | [3] 69.6% | [4] 32.7% | [10] 50.4% | [5] 78% | [6] 42.6% | [7] 64.2% | [8] 73%

COc1ccc(-c2nc(C(Cl)Cl)nc3cc(-c4ccccc4)nn23)cc1
inactive: [9] 63.2% | [7] 68.8%
active: [2] -33.8% | [3] -11.5% | [4] -75.9% | [10] -14.8% | [5] -59.4% | [6] -42.9% | [8] -74.6%

CCCCCCCn1cc2c(N[C@H](C)c3ccccc3)ncnc2n1
inactive: [9] 100% | [2] 101% | [3] 95.7% | [4] 104% | [10] 94% | [5] 99.6% | [6] 106% | [7] 105% | [8] 115%

Cc1ccc(-c2cc3nc(C(Cl)Cl)nc(C)n3n2)cc1
inactive: [9] 94.6% | [2] 101% | [3] 92.1% | [4] 95.1% | [10] 110% | [5] 104% | [6] 108% | [7] 104% | [8] 115%

NC(N)=Nc1ccc(Nc2cccc(Nc3ccc(Cl)c(C(F)(F)F)c3)c2)cn1
active: [2] -6.68% | [4] -23.9% | [8] -25.1%
inactive: [1] 41.7% | [3] 19.5% | [6] 57% | [7] 72.6%

Fc1ccc(-c2cc3nc(C(Cl)Cl)nc(-c4ccc(F)cc4)n3n2)cc1
inactive: [9] 79.1% | [7] 51.4%
active: [2] -30.3% | [3] -27.6% | [4] -52.9% | [10] -3.1% | [5] 0.105% | [6] -26.8% | [8] -70.2%

Nc1cc(-c2c[nH]c3ccc(Br)cc23)nc2cc(-c3c[nH]c4ccc(Br)cc34)nn12
inactive: [9] 55.3% | [2] 39.8% | [3] 40% | [6] 17.7%
active: [4] -24.8% | [10] -12.1% | [5] -64% | [7] -50.3% | [8] -50.5%

CC(=O)c1ccc(Nc2nc(SCC(C)C)nc(-c3ccc(F)cc3)c2C#N)cc1
inactive: [9] 114% | [2] 116% | [3] 116% | [4] 109% | [10] 118% | [5] 103% | [6] 109% | [7] 105% | [8] 115%

CC(=O)O[C@@H]1C(=O)N(c2cnccn2)[C@H]1c1ccccc1[N+](=O)[O-]
active: [4] -5.1% | [10] 9.48% | [5] -45.7%
inactive: [9] 39.3% | [2] 36.6% | [3] 41.5% | [6] 14.4% | [7] 14.7% | [8] 20.9%

Cn1cc(-c2cc(N)n3nc(-c4cn(C)c5ccccc45)cc3n2)c2ccccc21
inactive: [9] 113% | [2] 98.5% | [3] 108% | [4] 93.3% | [10] 88.8% | [5] 109% | [6] 75.8% | [7] 63.7% | [8] 123%

C[C@H]1c2[nH]c3ccccc3c2C[C@H]2C(=O)N(CCCCCCC(=O)NO)CC(=O)N21
inactive: [9] 94.6% | [2] 84.9% | [3] 88.7% | [4] 82.7% | [10] 67.6% | [5] 65.6% | [6] 98% | [7] 92% | [8] 90.3%

Cc1cc(C(NC(=O)CCCCCNc2cccc3c2C(=O)N(C2CCC(=O)NC2=O)C3=O)c2ccc3c(c2)OC(F)(F)O3)c(O)c2ncccc12 (centres undefined)
active: [10] 4.13%
inactive: [9] 72.8% | [2] 71.1% | [3] 51.1% | [4] 14.7% | [5] 72.1% | [6] 66.7% | [7] 79.2% | [8] 111%

COC(=O)c1ccc(NC2=C/C(=N/S(=O)(=O)c3ccc(C(=O)O)cc3)c3ccccc3C2=O)cc1
inactive: [9] 32.7% | [2] 107% | [3] 88.2% | [4] 96.3% | [10] 23.3% | [5] 81.7% | [6] 98.7% | [8] 115%
active: [7] 9.38%

COc1cccc(N2CCN(c3ncnc4c3[nH]c3ccc(F)cc34)C[C@H]2C)c1
inactive: [9] 33.5% | [2] 89.6% | [3] 56.6% | [4] 66.3% | [10] 53.3% | [5] 33.1% | [6] 61% | [7] 71.4% | [8] 61.4%
